A selection: hits, their analogues and other compounds. The true share with any hit is near 0.76%.
Mtb betalactam: beta-lactam sensitization of Mtb H37Rv, H37Rv; M. tuberculosis H37Rv growth with meropenem, percent inhibition; inhibition, % at 25 µM; actives 0.27% (n = 330,000); call rule not given here;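 further: growth measured after seven days incubation then overnight dye step; 0% = bacteria only wells and 100% = bacteria with antibiotic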
FadD28 FP inh: inhibitors of FadD28 bisubstrate probe binding, primary screen, biochemical, fluorescence polarization, single point. inhibition, % at 12.5 µM. actives 0.22% (n = 360,000). AID 588549, 2011; in the data active means inhibition above about 8.5%, passing the limit was not always enough; inconclusive means no clear call, values can overlap the other calls
Mtb UGM inh: M. tuberculosis UGM enzyme inhibitors, primary screen, biochemical, fluorescence polarization, single point. UDP-galactopyranose mutase (Mycobacterium tuberculosis (strain ATCC 25618 / H37Rv)), …. purified UGM, fluorescence polarization probe displacement. actives 0.06% (n = 320,000). inhibition, % at 10 µM; in the data active means inhibition above about 10%, passing the limit was not always enough; inconclusive means no clear call, values can overlap the other calls
Target sequence (P9WIQ1 whole entry, looked up): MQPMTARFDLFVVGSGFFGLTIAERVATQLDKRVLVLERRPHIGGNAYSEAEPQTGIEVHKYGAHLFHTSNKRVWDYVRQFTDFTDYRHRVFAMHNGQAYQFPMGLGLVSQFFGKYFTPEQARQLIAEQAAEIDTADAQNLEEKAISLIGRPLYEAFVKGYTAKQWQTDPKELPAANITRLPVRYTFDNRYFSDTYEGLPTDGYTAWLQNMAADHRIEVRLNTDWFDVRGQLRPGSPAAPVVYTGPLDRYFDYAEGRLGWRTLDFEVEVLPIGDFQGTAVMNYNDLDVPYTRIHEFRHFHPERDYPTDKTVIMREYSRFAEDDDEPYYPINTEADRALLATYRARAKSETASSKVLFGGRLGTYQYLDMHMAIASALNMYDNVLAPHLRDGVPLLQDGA
Rv3671c inh: Rv3671c serine protease inhibitors, primary screen, biochemical, fluorescence polarization, M. tuberculosis H37Rv | P9WHR9 | inhibition, % at 5.96 µM | actives 0.048% (n = 320,000); in the data active means inhibition above about 38%;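 further: extracellular domain of Rv3671c used as enzyme; 0% = enzyme with DMSO and 100% = no enzyme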
PrP UTR inh: inhibition of PrP 5' UTR reporter expression; actives 0.35% (n = 340,000); cell-based PrP 5' UTR mRNA reporter, plate reader; inhibition, % (concentration not given with the values); in the data active means inhibition above about 52%; further: 0 = median of the neutral control wells
BH1578 lux ind: inducers of Vibrio cholerae quorum light production without autoinducers, primary screen, BH1578 luxS cqsA deficient, single point. V. cholerae BH1578 lux reporter, luminescence, 6 h. actives 0.16% (n = 350,000). activation, % at 18.7 µM; in the data active means activation mostly above about 9.7%, no sharp cut-off; inconclusive means no clear call, values can overlap the other calls; inactive means mostly below about 3.7%
* marks the source's active call; other numbers are inactive results; i = inactive; ? = inconclusive; nt = no result given; + = active, no number.

SMILES	Mtb betalactam	FadD28 FP inh	Mtb UGM inh	Rv3671c inh	PrP UTR inh	BH1578 lux ind
CCOC(=O)C1CCCN(C(=O)c2cc(Nc3ccc(OC)cc3)nc3ccccc23)C1 (stereo not drawn)	3	22*	-1	7	4	2
CCN(CC)CCNC(=O)c1ccc(NC(=O)Cc2ccsc2)cc1	-2	0	2	-4	3	i
COC(=O)c1ccccc1NC1=C/C(=N\S(=O)(=O)c2cccs2)c2ccccc2C1=O	96	-10	4	-88	-3	-4
COc1cc(-c2noc(C)c2-c2ccc3[nH]ccc3c2)cc(OC)c1OC	35	-12	-2	-5	-17	i
CC(=O)OCC(=O)[C@@]12OC(C)(C)O[C@@H]1C[C@H]1[C@@H]3C[C@H](F)C4=CC(=O)C=C[C@]4(C)[C@@]3(F)[C@@H](O)C[C@@]12C	-4	nt	-1	-2	3	21*
CCN1CCN(c2ccc(Cl)cc2NC(=O)c2ccc(-n3nc(C)cc3C)cc2)CC1	6	-1	1	-13	16	i
CCC(C)NCCOc1ccccc1C (stereo not drawn)	0	-1	-1	-3	-26	24*
O=C(O)COc1ccc(Br)cc1C(c1c(C(=O)O)[nH]c2ccccc12)c1c(C(=O)O)[nH]c2ccccc12	-6	28*	2	3	-24	-1
CC1(C(=O)NS(=O)(=O)c2ccc(C#N)cc2)CCN1C(=O)C1CCCCC1 (stereo not drawn)	nt	0	nt	nt	nt	i
CC(O)[C@@H](NC(=O)C1CCC(CNC(=O)[C@H](Cc2ccccc2)NC(=O)OC(C)(C)C)CC1)C(=O)O (stereo partly drawn)	2	nt	0	3	-9	i
COC(=O)C1=CN(C)C=C(C(=O)OC)C1c1ccsc1	nt	0	nt	nt	8	17*
O=C(Nc1nc2ccc(SC(F)F)cc2s1)c1ccc(NS(=O)(=O)c2ccc(F)c(F)c2)cc1	100	17*	0	-213	-61	0
NC(=O)c1sc2nc(-c3ccco3)ccc2c1N	-1	-1	0	6	-16	32*
O=C1NC(=O)N(Cc2ccccc2)C(=O)/C1=C\c1ccco1	2	28*	1	-19	3	0
CCCCCC(=O)Nc1cc(S(=O)(=O)N2CCCCC2)ccc1N1CCCCC1	nt	0	nt	nt	-22	-1
O=C1c2cccc3c([N+](=O)[O-])ccc(c23)C(=O)N1c1ccccn1	100	-14	3	-2	-20	i
CCCc1cc(=O)oc2cc(C)cc(OCC(=O)N3C[C@H]4C[C@@H](C3)c3cccc(=O)n3C4)c12	nt	0	nt	nt	nt	0
Cc1cccc(CN2CCC(n3nccc3NC(=O)CCCc3ccccc3)CC2)n1	-7	0	1	-3	-4	i
COc1ccc(CNC(=O)C2CCCN(C(=O)Nc3ccccc3OC)C2)cc1 (stereo not drawn)	-4	-3	-1	-4	-30	0
CCN(CC)c1ccc2cc(S(=O)(=O)c3ccc(C)cc3)c(=O)oc2c1	6	-3	30*	-7	-45	0
CC(C)n1nnnc1SCC(=O)Nc1ccc2c(c1)OCCO2	-5	nt	-1	-4	nt	nt
CCOC(=O)C1Nc2ccc(C(=O)O)cc2C2C=CCC12 (stereo not drawn)	-2	21*	0	11	-20	i
Cc1ccc(C(=O)N(Cc2ccco2)c2c(N)n(Cc3ccccc3)c(=O)[nH]c2=O)cc1	nt	-4	nt	nt	nt	0
O=C(NCC1CCCO1)c1ccc(CSCc2cccc(F)c2)o1 (stereo not drawn)	3	0	-5	0	-16	0
O=C(O)COc1ccccc1C=NNc1ccc([N+](=O)[O-])cc1S(=O)(=O)Nc1ccc(Cl)cc1	2	16*	3	-21	-13	i
CC1(C)C(/C=C/C=C/C=C/C=C2\N(CCCCS(=O)(=O)O)c3ccc4ccccc4c3C2(C)C)=[N+](CCCCS(=O)(=O)[O-])c2ccc3ccccc3c21	19	12*	1	-87	-7	i
c1ccc(Cc2nn[nH]n2)cc1	7	-2	0	8	-33	nt
O=C(O)CC(NS(=O)(=O)c1ccc2c(c1)OCCO2)c1ccccc1[N+](=O)[O-] (stereo not drawn)	-5	0	4	-9	-22	i

High-throughput results (PubChem BioAssay)
